According to PMC4336329 (PLoS ONE, 2015):
The campaign covered roughly 310,000 compounds. About 14,000 (4.5%) showed an effect of 50% or more. Effects have a minus sign here. Only a selection was taken, and strong results are over-represented in it overall.

target: human ether-à-go-go-related gene (hERG) potassium channel (human, UniProt Q12809); assay: primary screen, population patch clamp on CHO cells stably expressing hERG; higher = less effect of the substance
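Note: peak tail current of the secondary pulse compared with the same well before compound.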

human ether-à-go-go-related gene (hERG) potassium channel, sequence (Q12809 whole entry, looked up): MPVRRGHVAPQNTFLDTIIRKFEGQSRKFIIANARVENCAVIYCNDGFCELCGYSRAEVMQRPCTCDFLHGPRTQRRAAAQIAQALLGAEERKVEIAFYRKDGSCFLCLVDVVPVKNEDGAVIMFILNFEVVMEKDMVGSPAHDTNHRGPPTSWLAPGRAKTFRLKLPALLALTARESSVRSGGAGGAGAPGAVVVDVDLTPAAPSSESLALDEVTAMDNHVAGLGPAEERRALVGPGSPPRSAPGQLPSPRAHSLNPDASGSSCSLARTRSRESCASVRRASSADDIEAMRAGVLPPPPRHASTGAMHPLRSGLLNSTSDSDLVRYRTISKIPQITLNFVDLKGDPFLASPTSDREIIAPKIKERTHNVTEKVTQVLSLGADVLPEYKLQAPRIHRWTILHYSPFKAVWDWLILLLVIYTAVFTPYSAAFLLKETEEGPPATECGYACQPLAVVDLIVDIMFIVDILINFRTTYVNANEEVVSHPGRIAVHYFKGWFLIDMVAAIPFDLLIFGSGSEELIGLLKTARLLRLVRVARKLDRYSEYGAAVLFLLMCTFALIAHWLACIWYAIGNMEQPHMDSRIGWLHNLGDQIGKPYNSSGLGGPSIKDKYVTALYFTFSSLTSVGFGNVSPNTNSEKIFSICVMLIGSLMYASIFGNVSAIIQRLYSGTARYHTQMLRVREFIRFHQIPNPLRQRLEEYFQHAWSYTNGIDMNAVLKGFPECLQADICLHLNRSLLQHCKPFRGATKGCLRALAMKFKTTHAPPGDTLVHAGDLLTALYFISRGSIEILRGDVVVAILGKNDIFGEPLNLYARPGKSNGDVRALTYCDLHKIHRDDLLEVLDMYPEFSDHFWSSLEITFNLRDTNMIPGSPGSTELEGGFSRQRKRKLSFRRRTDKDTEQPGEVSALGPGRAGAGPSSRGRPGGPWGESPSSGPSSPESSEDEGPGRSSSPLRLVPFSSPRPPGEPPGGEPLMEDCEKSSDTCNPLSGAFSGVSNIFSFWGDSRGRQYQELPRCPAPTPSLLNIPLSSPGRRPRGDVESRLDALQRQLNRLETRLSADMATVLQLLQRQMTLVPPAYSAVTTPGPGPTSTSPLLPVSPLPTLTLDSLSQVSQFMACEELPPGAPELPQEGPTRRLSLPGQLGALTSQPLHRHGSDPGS

Point of comparison: `O=C(O)c1cc(=O)c2ccccc2[nH]1`, “hERG current change (%, negative = inhibition) at 10uM” value 8.86%. Against it:
- O.O=C(O)c1cc(=O)c2c(Cl)cc(Cl)cc2[nH]1 — lower, -51.9%
- Cc1c(OC(C(=O)O)c2ccccc2)ccc2c1oc(=O)c1ccccc12 (stereo not shown) — higher, 17.3%
- Cc1ccc(S(=O)(=O)Nc2ccc3c(c2)nc(CCN2CCN(c4ccccn4)CC2)n3C)cc1 — lower, -84.6%
- Cn1c(CCN2CCN(c3ccccn3)CC2)nc2cc(NS(=O)(=O)c3ccc(Cl)cc3)ccc21 — lower, -84.3%
- CC(C)C(=O)Nc1ccc2c(c1)nc(CCN1CCN(c3ccccn3)CC1)n2C — lower, -18.2%
- CC(=O)Nc1ccc2c(c1)nc(CCN1CCN(c3ccccn3)CC1)n2C — higher, 18.6%
- CC1=C(C(=O)OCC(Cl)(Cl)Cl)N2C(=O)C(NC(=O)Cc3ccccc3)C2SC1 (stereo not shown) — higher, 15.5%
- O=c1[nH]c(/C=C/c2ccc3c(c2)OCO3)c([N+](=O)[O-])c(=O)[nH]1 — higher, 45.8%
- COc1ccc(NC(=O)CN(C)CC(=O)NC2CCC(C)CC2)cc1 (stereo not shown) — lower, 0.408%
- O=C(NCCc1ccccc1)C(NS(=O)(=O)c1cccc2nsnc12)c1ccccc1 (stereo not shown) — lower, -25.4%
- COc1ccc(CCNC(=O)CCCn2c(SCC#N)nc3ccccc3c2=O)cc1OC — lower, -12.7%
- CCOc1nc(Nc2ccc(F)cc2)nc(N2CCN(c3ccc(OC)cc3)CC2)n1 — lower, -14.7%
- Cc1ccc(Nc2nc(N)nc(CSC(=S)N3CCN(c4ccccc4)CC3)n2)cc1 — lower, 8.32%
- CCN1CCN(Cc2nc(N)nc(Nc3ccc(C)c(C)c3)n2)CC1 — lower, -65.8%
- COC(=O)CC(=O)Cc1nc(N)nc(Nc2ccc(C)c(C)c2)n1 — lower, -9.22%
- COc1ccc(N2CCN(Cc3nc(N)nc(Nc4ccc(C)c(Cl)c4)n3)CC2)cc1 — lower, -63.1%
- Nc1nc(CN2CCN(c3ccccc3)CC2)nc(Nc2ccc(Cl)cc2)n1 — lower, -76%
- Nc1nc(CSC(=S)N2CCN(c3ccccc3)CC2)nc(Nc2ccccc2)n1 — lower, 0.151%
- CCOc1nc(Nc2ccc(OC)c(Cl)c2)nc(N2CCN(c3ccc(OC)cc3)CC2)n1 — higher, 14.9%
- COc1ccc(Nc2nc(N)nc(CN3CCN(c4ccc(F)cc4)CC3)n2)cc1 — lower, -69.5%
- COc1ccc(N2CCN(c3nc(Nc4ccc(C)c(F)c4)nc(N4CCCC4)n3)CC2)cc1 — lower, 8.35%
- CS(=O)(=O)N1CCN(c2ccccc2NC(=O)c2cc3ccccc3o2)CC1 — lower, 7.78%
- O=C(COC(=O)[C@H](Cc1ccccc1)N1C(=O)c2ccccc2C1=O)Nc1ccc2c(c1)OCO2 — lower, -8.45%
- CCC1CCCCN1C(=O)c1cc(COc2ccc3ncccc3c2)on1 (stereo not shown) — lower, 0.129%
- CCCCn1c(N)c(N(CCOC)C(=O)CSc2ccccc2C)c(=O)[nH]c1=O — lower, -26.6%
- Cc1ccc(C(C)(C)C)cc1S(=O)(=O)Nc1nc2ccccc2nc1Cl — lower, -33.6%
- COc1ccc(-c2csc3nc(-c4ccccc4OC)oc(=O)c23)cc1 — higher, 19.1%
- COc1cc(C(=O)Nc2ccc3c(c2)Cc2ccccc2-3)cc(OC)c1OC — lower, 0.538%
- CC(=O)c1ccc(NC(=O)C(C)Nc2ccc(Cl)cc2)cc1 (stereo not shown) — lower, -4.45%
- Cc1nc(C(=O)NNC(=O)Nc2ccc(Cl)cc2)cs1 — lower, -0.711%
- CCN(CC)S(=O)(=O)c1cccc(-c2cn3cc(C)ccc3n2)c1 — lower, -9.87%
- O=C(Nc1cccnc1Oc1ccc(Cl)cc1)c1cccc2ccccc12 — lower, 3.61%
- COCCC(=O)N1CCC(Oc2ccc(C(=O)N3CCC(N(C)C)C3)cc2)CC1 (stereo not shown) — higher, 20.7%
- Cc1ccc(Nc2nc(N)nc(CN3CCN(c4ccccc4)CC3)n2)cc1Cl — lower, -66.4%
- Cc1ccc(Nc2nc(N)c3ccccc3n2)cc1Cl.Cl — higher, 9.26%
- Cc1ccc(Nc2nc(N)nc(CN3CCN(Cc4ccccc4)CC3)n2)cc1Cl — lower, -76.4%
- CCCCN(C(=O)CNC(=O)c1ccco1)C(C(=O)NC1CCCC1)c1ccc(OC)cc1 (stereo not shown) — lower, -20.1%
- NC(=O)CC(NC(=O)c1ccc(Br)cc1)c1ccc(N2CCN(c3ccc(F)cc3)CC2)c([N+](=O)[O-])c1 (stereo not shown) — lower, 6.16%
- CC(=O)Nc1ccc(OC(=O)Oc2ccc(NC(C)=O)cc2)cc1 — lower, 0.315%
- CC1(C)NC(C)(C)c2nonc2/C1=N\O — lower, -1.78%
- CCn1c2c(c3cc(C(=O)O)ccc31)CCCC2=O — higher, 18.5%
- CSc1nccc(N/N=C/c2ccccc2)n1 — higher, 23.9%
